Screening results from PubChem BioAssay.
CIT2-GFP yeast: yeast TOR pathway CIT2-GFP modulation; actives 0.065% (n = 320,000); S. cerevisiae CIT2-GFP strain, flow cytometry, 3 h; 100 means same as DMSO wells; GFP response vs DMSO, % at 10 µM;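 active = GFP response relative to DMSO above a set limit, near the screen mean plus 3 SD, cut at about 150% in these data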;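 also: ratio of well median GFP fluorescence to mean of DMSO wells on the plate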
LAP4-GFP MLPCN: alters LAP4-GFP fluorescence in TOR pathway yeast screen. GFP response vs DMSO, % at 10 µM. S. cerevisiae LAP4-GFP multiplex, flow cytometry GFP, 3 h; median GFP as percent of DMSO wells. actives 0.34% (n = 320,000);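 active = GFP response vs DMSO above a set limit, about the screen mean plus 3 SD, cut at about 150% in these data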
MEP2-GFP yeast: yeast TOR pathway MEP2-GFP modulation. GFP response vs DMSO, % at 10 µM. actives 0.51% (n = 330,000). S. cerevisiae MEP2-GFP strain, flow cytometry GFP, 3 h; 100% = DMSO control level;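 active = GFP response versus DMSO above a set limit, roughly screen mean plus 3 SD, cut at about 180% in these data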;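 also: median GFP fluorescence of the barcode-gated MEP2-GFP cells per well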
AGP1-GFP MLPCN: yeast TOR pathway AGP1-GFP modulation | GFP response vs DMSO, % at 10 µM | S. cerevisiae AGP1-GFP multiplex flow cytometry, 3 h; GFP as percent of DMSO wells | actives 0.02% (n = 320,000);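 active = GFP response relative to DMSO above a set limit, near screen average plus 3 SD, cut at about 150% in these data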;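 also: median GFP channel fluorescence of the gated AGP1 strain per well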
RPL19A-GFP yeast: modulators of TOR pathway RPL19A-GFP in S. cerevisiae. actives 0.3% (n = 330,000). percent response vs DMSO, % at 10 µM. S. cerevisiae RPL19A-GFP strain, flow cytometry, 3 h; stronger effect = lower value. AID 2025;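 active = percent response vs DMSO below 50%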;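 also: median channel GFP fluorescence of the barcoded RPL19A-GFP strain; ratio of sample median GFP to plate DMSO average so 100% = DMSO; lower means less RPL19A-GFP as with rapamycin TOR inhibition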
LAP4-GFP pick2: second confirmation of modulators of TOR reporter LAP4-GFP in yeast; actives 20% (n = 590); AID 2621; GFP response vs DMSO, % at 10 µM; S. cerevisiae LAP4-GFP strain, flow cytometry GFP, 3 h; shares compounds with LAP4-GFP MLPCN;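 active = GFP signal as percent of the solvent control above about 150%, meaning raised reporter expression, limit read from the data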;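 also: ratio of well median GFP fluorescence to plate DMSO mean so 100% = DMSO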
MEP2-GFP pick2: second confirmation of modulators of TOR reporter MEP2-GFP in yeast. shares compounds with LAP4-GFP MLPCN. S. cerevisiae MEP2-GFP strain, flow cytometry GFP, 3 h. GFP response vs DMSO, % at 10 µM. actives 10% (n = 590). AID 2622;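 active = GFP signal above 150% of the solvent control wells, that is a rise of more than half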;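 also: median channel GFP fluorescence of all gated yeast cells per well; ratio of median GFP to plate DMSO average so 100% = DMSO level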
RPL19A GFP CP2: second confirmation of modulators of TOR reporter RPL19A-GFP in yeast | shares compounds with LAP4-GFP MLPCN | S. cerevisiae RPL19A-GFP strain, flow cytometry GFP, 3 h; stronger effect = lower value; 100% means same as DMSO wells | GFP response vs DMSO, % at 10 µM | actives 3% (n = 590) | AID 2623;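 active = under 65% GFP response relative to DMSO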;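 also: median GFP channel fluorescence per well over the all cells gate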
CIT2-GFP pick2: yeast CIT2-GFP TOR reporter modulation, second cherry pick. shares compounds with LAP4-GFP MLPCN. S. cerevisiae CIT2-GFP strain, flow cytometry GFP, 3 h; DMSO control wells read 100%. GFP response vs DMSO, % at 10 µM. actives 8% (n = 590);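 active = GFP response vs DMSO above about 150%, limit read from the data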;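 also: median green fluorescence per well over all gated yeast cells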
AGP1-GFP pick2: reconfirmed modulator of AGP1-GFP TOR reporter in yeast; shares compounds with LAP4-GFP MLPCN; S. cerevisiae AGP1-GFP strain, flow cytometry GFP, 3 h; percent response vs DMSO, % at 10 µM; 590 tested, under 10 active; AID 2643;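 active = over 150 percent of DMSO response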;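 also: median GFP channel fluorescence over all cells without mother daughter split; sample median GFP divided by mean DMSO control so 100% equals DMSO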
s288c autofluor: yeast s288c autofluorescence artifact, counter-screen; AID 2757; 610 tested, under 10 active; shares compounds with LAP4-GFP MLPCN; fluorescence change (kMESF span) at 33 µM; S. cerevisiae s288c, 520 nm autofluorescence, flow cytometry, 3 h; stronger effect = higher value; zero means same as solvent-only cells;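 active = fluorescence span over the dose series, or activity score, above about 33, limit read from the data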
Yeast autofl DR: counter-screen for autofluorescence of TOR hits in yeast s288c. shares compounds with LAP4-GFP MLPCN. S. cerevisiae s288c parental, compound autofluorescence, flow cytometry, 3 h. fluorescence change (span) at 33 µM. 110 tested, under 10 active;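 active = fluorescence change span, or the activity score built from it, above 25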
TORC1 bypass: wildtype yeast growth loss with TORC1 bypass cells unaffected | AID 504456 | 120 tested, under 10 active | S. cerevisiae BY4741 spot growth rating, 48-72 h; stronger effect = lower value | growth rating (0-3) at 30 µM | shares compounds with LAP4-GFP MLPCN;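 active = growth rating at most 1 for wild type yeast while the TORC1 bypass strain still grows fully, rated 3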
Active calls of the source: *; [ ] = remark or other dose. An excerpt weighted towards active compounds, which were near 0.92% of everything screened.

Screening O=C(COc1ccc(F)cc1Cl)Nc1nc(-c2ccccn2)cs1 returned CIT2-GFP yeast 86.7, LAP4-GFP MLPCN 171.0*, MEP2-GFP yeast 109.0, AGP1-GFP MLPCN 97.7, RPL19A-GFP yeast 91.7, s288c autofluor 0.1, Yeast autofl DR 0.08 and TORC1 bypass 3.
Cc1ccc(N2CCN(S(=O)(=O)c3ccc(Cl)s3)CC2C)cc1 (stereo unspecified) was read as CIT2-GFP yeast 102.3, LAP4-GFP MLPCN 87.8, MEP2-GFP yeast 108.3, AGP1-GFP MLPCN 95.2 and RPL19A-GFP yeast 99.4.
For Cc1cc(O)c(C(=O)/C=C/c2ccc(Cl)cc2)c(=O)o1 the results were CIT2-GFP yeast 94.7, LAP4-GFP MLPCN 161.4*, MEP2-GFP yeast 93.0, AGP1-GFP MLPCN 76.8, RPL19A-GFP yeast 93.2 and s288c autofluor 0.61.
O=C(CC(=O)c1ccccc1)Nc1cc(C(F)(F)F)ccc1Cl was read as CIT2-GFP yeast 91.7, LAP4-GFP MLPCN 99.4, MEP2-GFP yeast 105.3, AGP1-GFP MLPCN 93.5, RPL19A-GFP yeast 105.6, LAP4-GFP pick2 100.2, MEP2-GFP pick2 111.8, RPL19A GFP CP2 101.0, CIT2-GFP pick2 101.5 and AGP1-GFP pick2 99.5.
Screening CCOc1ccc(CCNC(=O)CSCC(=O)Nc2cccc(C)c2)cc1OCC returned CIT2-GFP yeast 92.2, LAP4-GFP MLPCN 96.7, MEP2-GFP yeast 100.0, AGP1-GFP MLPCN 100.1 and RPL19A-GFP yeast 96.1.
O=C1ON=C(c2ccc(Cl)cc2)/C1=C/c1ccc(O)cc1 was read as CIT2-GFP yeast 95.7, LAP4-GFP MLPCN 161.1*, MEP2-GFP yeast 85.9, AGP1-GFP MLPCN 77.8, RPL19A-GFP yeast 88.9 and s288c autofluor 0.7.
`CSC1=NS(=O)(=O)c2c(C)nn(C)c2S1` gave CIT2-GFP yeast 68.2, LAP4-GFP MLPCN 153.7*, MEP2-GFP yeast 92.0, AGP1-GFP MLPCN 94.3, RPL19A-GFP yeast 85.2, s288c autofluor 0, Yeast autofl DR 0 and TORC1 bypass 3.
Screening CCOC(=O)CSC1=NC(=O)/C(=C/c2ccc(Br)cc2)S1 returned CIT2-GFP yeast 82.5, LAP4-GFP MLPCN 215.8*, MEP2-GFP yeast 96.7, AGP1-GFP MLPCN 89.2, RPL19A-GFP yeast 83.5 and s288c autofluor 0.
Screening COc1cccc(NC(=O)c2cccc(Cl)c2)c1 returned CIT2-GFP yeast 64.7, LAP4-GFP MLPCN 153.4*, MEP2-GFP yeast 91.7, AGP1-GFP MLPCN 74.8, RPL19A-GFP yeast 95.5, LAP4-GFP pick2 103.8, MEP2-GFP pick2 104.8, RPL19A GFP CP2 102.8, CIT2-GFP pick2 88.2 and AGP1-GFP pick2 91.4.
Screening CC1(C(=O)NC(=S)NNC(=O)c2ccncc2)CCCCC1 returned CIT2-GFP yeast 227.2*[may fluoresce green], LAP4-GFP MLPCN 160.4*[may fluoresce green], MEP2-GFP yeast 543.5*[may fluoresce green], AGP1-GFP MLPCN 155.8*[may fluoresce green], RPL19A-GFP yeast 73.9, LAP4-GFP pick2 101.9, MEP2-GFP pick2 104.8, RPL19A GFP CP2 100.0, CIT2-GFP pick2 107.4, AGP1-GFP pick2 97.5 and s288c autofluor 0.2.
For O=C(OCC(=O)N1CCN(C(=O)c2ccco2)CC1)c1cccc(S(=O)(=O)N2CCc3ccccc32)c1 the results were CIT2-GFP yeast 114.6, LAP4-GFP MLPCN 103.0, MEP2-GFP yeast 99.9, AGP1-GFP MLPCN 99.6 and RPL19A-GFP yeast 97.8.
Cc1cc(NC(=O)c2cccnc2)ccc1NC(=O)c1cc2ccccc2o1 was read as CIT2-GFP yeast 92.3, LAP4-GFP MLPCN 95.6, MEP2-GFP yeast 91.5, AGP1-GFP MLPCN 94.3 and RPL19A-GFP yeast 93.2.
For CC(Oc1ccccc1)C(=O)Nc1nc(-c2ccncc2)cs1 (stereo unspecified) the results were CIT2-GFP yeast 94.2, LAP4-GFP MLPCN 103.9, MEP2-GFP yeast 100.2, AGP1-GFP MLPCN 100.8 and RPL19A-GFP yeast 100.1.
`COc1ccc(N2CCN(C(=O)CCc3ccc(S(=O)(=O)NCC(C)C)cc3)CC2)cc1` gave CIT2-GFP yeast 95.3, LAP4-GFP MLPCN 94.7, MEP2-GFP yeast 91.5, AGP1-GFP MLPCN 94.2 and RPL19A-GFP yeast 90.0.
`C=CCNS(=O)(=O)NC(=O)C1=C(N2CCCC2)COC1=O` gave CIT2-GFP yeast 90.5, LAP4-GFP MLPCN 107.1, MEP2-GFP yeast 93.0, AGP1-GFP MLPCN 97.0 and RPL19A-GFP yeast 96.7.
`O=C(Nc1cccc(N=Cc2cc(Cl)cc(Br)c2O)c1)c1ccco1` gave CIT2-GFP yeast 93.4, LAP4-GFP MLPCN 128.0, MEP2-GFP yeast 96.3, AGP1-GFP MLPCN 90.1 and RPL19A-GFP yeast 94.7.
Cc1cc(C)cc(OCC(=O)OCC(=O)NC2CC2)c1 was read as CIT2-GFP yeast 80.3, LAP4-GFP MLPCN 182.5*, MEP2-GFP yeast 99.8, AGP1-GFP MLPCN 112.5, RPL19A-GFP yeast 83.9, LAP4-GFP pick2 97.1, MEP2-GFP pick2 101.5, RPL19A GFP CP2 100.7, CIT2-GFP pick2 98.4 and AGP1-GFP pick2 102.0.
Screening Cn1nccc1C(=O)N1CCCC(N2CCN(Cc3ccc4c(c3)OCO4)CC2)C1 (stereo unspecified) returned CIT2-GFP yeast 111.6, LAP4-GFP MLPCN 62.9, MEP2-GFP yeast 91.2, AGP1-GFP MLPCN 83.4 and RPL19A-GFP yeast 105.7.
